Data on eight molecules can be found in PubChem BioAssay (Tox21).

Assay [1] concerns the target Estrogen receptor (Homo sapiens) (UniProt P03372). The experiment in a line: qHTS assay to identify small molecule antagonists of the estrogen receptor alpha (ER-alpha) signaling pathway using the BG1 cell line in the presence of 0.1 nM 17-beta-estradiol (AID 1259244). Further: nearly all actives have a fitted effect of over 50% in size. Summed up: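 Antagonist mode: compounds in DMSO are pinned onto VM7Luc4E2 reporter cells, 0.1 nM final 17beta-estradiol is added, and after 22 h at 37C luciferase luminescence is measured with ONE-Glo.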
A general note: Quantitative high-throughput screening tests each substance at several concentrations.

The nature of assay [2]: qHTS assay to identify small molecule HDAC inhibitors - cell viability counter screen (AID 1259365). Further: series mostly up to about 92 µM; nearly all actives have a fitted effect of over 50% in size. The method, boiled down: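 After overnight seeding at 1,500 cells per well, wild-type HCT-116 cultures took up compounds in DMSO for 2hr at 37 C. Viable cell content came from luminescence with CellTiter-Glo.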
Assay [3] is described as follows: qHTS assay to identify small molecule agonists of the sonic hedgehog signaling (Shh) pathway - cell viability counter screen (AID 1259366). Further: nearly all actives have a fitted effect of over 50% in size. Further: potency means the concentration at half of the fitted maximal effect. The method, boiled down:
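Same-well cytotoxicity read. Gli1-Luc reporter 3T3 cells; compounds 24hr, 37C/5% CO2; CellTiter-Fluor fluorescence.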

A short description of assay [4]: qHTS assay to identify small molecule antagonists of the sonic hedgehog signaling (Shh) pathway - cell viability counter screen (AID 1259367). Further: nearly all actives have a fitted effect of over 55% in size. Further: potency means the concentration at half of the fitted maximal effect. The method, boiled down: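 Fluorescence read-out (CellTiter-Fluor, 1 hr at 37C) taken after 23 hr compound treatment of 3T3 Gli1-Luc cells stimulated with conditioned medium. Cells were seeded at 2,000 per well and pre-incubated 4 hr.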

The nature of assay [5]: qHTS assay to identify small molecule agonists of the sonic hedgehog signaling (Shh) pathway (AID 1259368; calls by dose curve;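 further: NIH/3T3-derived 3T3Gli1-Luc cells carrying a stable Gli1-driven firefly luciferase reporter; series mostly up to about 92 µM; nearly all actives have a fitted effect of over 15% in size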). The method, boiled down: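 Cells of a mouse NIH/3T3 clone stably expressing luciferase under the Gli1 transcriptional response element are exposed to test chemicals for 24 hr at 37 C. Pathway activation is detected as a rise in luminescence.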
A short description of assay [6]: qHTS assay to identify small molecule antagonists of the sonic hedgehog signaling (Shh) pathway (AID 1259369; calls by dose curve; further: nearly all actives have a fitted effect of over 45% in size; further: potency means the concentration at half of the fitted maximal effect). Summed up: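 Cells are plated and held 4hr at 37 C, compounds (DMSO) are pinned in, conditioned medium is added to stimulate the pathway, and after 24hr luciferase reagent is added for 30min before luminescence is read.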
Assay [7] addresses Estrogen receptor beta (Homo sapiens) (UniProt Q92731). The experiment in a line: qHTS assay to identify small molecule agonists of the estrogen receptor beta (ER-beta) signaling pathway (AID 1259377; active means well fitted activation curve with a large enough effect in the signal ratio in the repeat runs, not every such curve was filed as active; the % refers to the signal ratio). Summed up: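 Read-out: beta-lactamase FRET fluorescence. Cell line: ER-beta-UAS-bla HEK293T in 2% charcoal-stripped FBS. Exposure: 16 hr at 37C. Substrate step: 2 h at room temperature.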

Assay [8] has the same target. The experiment in a line: qHTS assay to identify small molecule antagonists of the estrogen receptor beta (ER-beta) signaling pathway (AID 1259378; active means well fitted inhibition curve with a large enough effect in the signal ratio in the repeat runs, not every such curve was filed as active; the % refers to the signal ratio). Summed up: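 ER-beta-UAS-bla HEK293T cells in 2% charcoal-stripped FBS medium treated with compound plus 1nM final 17-beta-estradiol for 16 hr at 37C. Beta-lactamase reporter read by FRET substrate fluorescence after 2 hours at room temperature.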

The nature of assay [9]: qHTS assay to identify small molecule agonists of the androgen receptor (AR) signaling pathway in the presence of an antagonist - cell viability counter screen (AID 1259379).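 Further: MDA-kb2 human breast cancer cells carrying an MMTV luciferase reporter; series mostly up to about 92 µM; nearly all actives have a fitted effect of over 25% in size.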 The method, boiled down: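 Cytotoxicity is assessed by CellTiter-Fluor in MDA-kb2 cells carrying an MMTV-driven luciferase reporter. Cells receive 3.0uM nilutamide plus compounds at 15 concentrations and incubate 16 hr at 37C without CO2 before fluorescence reading.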

Assay [10] is described as follows: qHTS assay to identify small molecule agonists of the estrogen receptor beta (ER-beta) signaling pathway - cell viability counter screen (AID 1259380). Further: nearly all actives have a fitted effect of over 30% in size. Further: potency means the concentration at half of the fitted maximal effect. Summed up: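 Cytotoxicity is measured in parallel with the reporter screen: after 16 hr compound exposure at 37C and a 2 hr LiveBLAzer step, CellTiter-Glo is added to the same ER-beta-UAS-bla HEK293T wells and luminescence read after 30 min.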

For assay [11], the target named is Androgen receptor (Homo sapiens) (UniProt P10275). The experiment in a line: qHTS assay to identify small molecule agonists of the androgen receptor (AR) signaling pathway in the presence of an antagonist (AID 1259381; calls by dose curve; further: nearly all actives have a fitted effect of over 15% in size). Summed up:
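Agonist-mode confirmation screen: human MDA-kb2 cells stably expressing luciferase under an MMTV promoter bearing AR and GR response elements, co-treated with 3.0uM nilutamide (final). Luminescence measured after 16hr compound incubation.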

Assay [12] is described as follows: qHTS assay to identify small molecule antagonists of the estrogen receptor beta (ER-beta) signaling pathway - cell viability counter screen (AID 1259382). Further: nearly all actives have a fitted effect of over 55% in size. Further: potency means the concentration at half of the fitted maximal effect. Summed up:
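Cytotoxicity counter screen multiplexed with the beta-lactamase antagonist assay: GripTite HEK293T ER-beta-bla cells were treated 16 hr with test chemicals in the presence of 1nM 17-beta-estradiol, and viability was measured by CellTiter-Glo.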

In assay [13] the target is Estrogen receptor (Homo sapiens) (UniProt P03372). The experiment in a line: qHTS assay to identify small molecule agonists of the estrogen receptor alpha (ER-alpha) signaling pathway in the presence of an antagonist (AID 1259383; calls by dose curve; further: top concentration of the series differs between compounds; nearly all actives have a fitted effect of over 15% in size). Summed up:
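Agonist-mode confirmation in the presence of the ER antagonist ICI-182,780 at 10.0nM final. Breast-derived VM7Luc4E2 reporter cells were exposed to compounds for 22hr, and ERE-driven luciferase was quantified by luminescence.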

The nature of assay [14]: qHTS assay to identify small molecule agonists or antagonists of the thyroid stimulating hormone receptor (TSHR) signaling pathway - wild type cell line counter screen (AID 1259384; calls by dose curve). The method, boiled down: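 Wild-type Hek293 cells, 800/well, 18 h at 37C, then compound with Ro20-1724 for 30 min RT. cAMP by HTRF (cAMP-d2/anti-cAMP cryptate), 1 h RT, fluorescence read. 15 concentrations, triplicates.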

In assay [15] the target is Thyrotropin receptor (Homo sapiens) (UniProt P16473). The experiment in a line: qHTS assay to identify small molecule antagonists of the thyroid stimulating hormone receptor (TSHR) signaling pathway (AID 1259385; calls by dose curve; further: nearly all actives have a fitted effect of over 20% in size). Summed up:
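TSHR-HEK293 cells (800/well) plated 18 h, then compounds with Ro20-1724 and TSH at 1.5 ng/mL final, 30 min at room temperature. cAMP quantified by HTRF (cAMP-d2/anti-cAMP-cryptate, 1 h); 15 concentrations in triplicate.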

A short description of assay [16]: qHTS assay to identify small molecule agonists of the estrogen receptor alpha (ER-alpha) signaling pathway in the presence of an antagonist - cell viability counter screen (AID 1259386).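 Further: series mostly up to about 92 µM; cells exposed to compounds for 22 h at 37 °C before the viability read; nearly all actives have a fitted effect of over 30% in size.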 The method, boiled down:
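Cytotoxicity was measured in parallel with the ERE-luciferase agonist screen, in the same wells. The cells were VM7Luc4E2, which endogenously express ER-alpha, and treatment was with compounds plus 10.0nM ICI-182,780 for 22hr.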

Assay [17] in a line: qHTS assay to identify small molecule HDAC inhibitors (AID 1259364).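 Further: wild-type HCT-116 cells with endogenous class I/II HDAC activity; top concentration of the series differs between compounds; nearly all actives have a fitted effect of over 45% in size.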 The method, boiled down: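 Cells (HCT-116, wild type) are seeded at 1,500 per well, incubated overnight, treated with compound in DMSO for 2 hr, then developed with HDAC-Glo I/II reagent for 30 min at room temperature.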
Assay [18] concerns the target Progesterone receptor (Homo sapiens) (UniProt P06401). The experiment in a line: qHTS assay to identify small molecule agonists of the progesterone receptor (PR) signaling pathway (AID 1346784; calls by dose curve; further: nearly all actives have a fitted effect of over 30% in size). The method, boiled down: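 Compounds were tested for PR agonism in HEK 293T cells bearing a beta-lactamase gene under UAS control. Treatment lasted 16 hr at 37C; signal came from fluorescence of a FRET substrate.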

Assay [19] is described as follows: qHTS assay to identify small molecule phospholipidosis (PLD) inducers (AID 1259344; active means well fitted curve in the direction sought with a large enough effect; an effect the other way counts as inactive or inconclusive). The method, boiled down:
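Read-out is LipidTOX Red fluorescence (ex 595/em 615) imaged in HepG2 cells after 24 h compound exposure at 37 C, with Hoechst nuclear counterstain (ex 352/em 461) allowing per-cell normalisation.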

Results filed as inconclusive are left out. Activity calls are given as the source filed them. Unless noted, the call rests on the fitted dose curve; in most records, active means well fitted curve in the direction sought with a large enough effect in the repeat runs; inconclusive means weak or mixed curves; inactive means no such curve, though single readings can be large; an effect the other way counts as inactive or inconclusive.

Estrogen receptor (Homo sapiens), sequence (P03372 whole entry, looked up): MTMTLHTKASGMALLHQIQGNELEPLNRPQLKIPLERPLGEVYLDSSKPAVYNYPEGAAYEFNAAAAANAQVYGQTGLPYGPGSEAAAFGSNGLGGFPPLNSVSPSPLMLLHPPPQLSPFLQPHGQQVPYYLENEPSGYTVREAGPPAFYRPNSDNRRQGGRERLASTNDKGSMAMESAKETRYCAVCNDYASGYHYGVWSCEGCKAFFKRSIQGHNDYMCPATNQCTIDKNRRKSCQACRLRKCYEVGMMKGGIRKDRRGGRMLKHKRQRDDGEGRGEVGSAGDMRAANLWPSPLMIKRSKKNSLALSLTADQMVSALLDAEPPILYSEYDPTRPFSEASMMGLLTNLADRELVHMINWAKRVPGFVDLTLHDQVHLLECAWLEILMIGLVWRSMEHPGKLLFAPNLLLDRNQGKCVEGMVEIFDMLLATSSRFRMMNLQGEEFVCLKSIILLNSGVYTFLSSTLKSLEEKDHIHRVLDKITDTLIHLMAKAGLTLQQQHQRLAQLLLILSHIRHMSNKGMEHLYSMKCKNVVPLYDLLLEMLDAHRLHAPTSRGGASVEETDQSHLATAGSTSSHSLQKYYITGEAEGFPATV
Progesterone receptor (Homo sapiens), sequence (P06401 whole entry, looked up): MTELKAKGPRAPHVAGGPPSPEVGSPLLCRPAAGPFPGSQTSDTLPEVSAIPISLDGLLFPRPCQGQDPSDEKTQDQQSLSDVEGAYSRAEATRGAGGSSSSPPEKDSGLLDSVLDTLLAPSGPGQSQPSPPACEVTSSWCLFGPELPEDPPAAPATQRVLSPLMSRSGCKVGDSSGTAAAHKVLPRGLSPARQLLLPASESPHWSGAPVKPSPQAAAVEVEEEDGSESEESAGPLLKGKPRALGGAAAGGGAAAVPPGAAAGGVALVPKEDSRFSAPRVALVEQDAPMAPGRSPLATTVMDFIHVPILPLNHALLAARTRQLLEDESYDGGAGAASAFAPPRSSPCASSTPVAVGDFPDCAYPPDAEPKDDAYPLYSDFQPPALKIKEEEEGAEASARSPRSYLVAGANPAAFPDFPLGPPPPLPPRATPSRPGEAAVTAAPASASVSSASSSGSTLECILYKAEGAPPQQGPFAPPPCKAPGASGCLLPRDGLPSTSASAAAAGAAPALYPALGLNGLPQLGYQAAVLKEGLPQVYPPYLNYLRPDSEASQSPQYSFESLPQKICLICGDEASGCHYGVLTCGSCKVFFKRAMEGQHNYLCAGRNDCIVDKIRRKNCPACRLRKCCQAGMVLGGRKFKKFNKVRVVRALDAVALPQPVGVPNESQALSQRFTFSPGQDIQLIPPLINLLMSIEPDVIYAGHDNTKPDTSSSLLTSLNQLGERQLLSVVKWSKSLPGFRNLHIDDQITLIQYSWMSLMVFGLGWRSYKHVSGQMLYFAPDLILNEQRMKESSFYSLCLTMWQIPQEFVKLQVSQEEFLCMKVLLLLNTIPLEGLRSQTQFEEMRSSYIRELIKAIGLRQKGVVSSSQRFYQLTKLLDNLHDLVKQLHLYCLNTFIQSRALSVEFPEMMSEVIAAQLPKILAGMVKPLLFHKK
Estrogen receptor beta (Homo sapiens), sequence (Q92731 whole entry, looked up): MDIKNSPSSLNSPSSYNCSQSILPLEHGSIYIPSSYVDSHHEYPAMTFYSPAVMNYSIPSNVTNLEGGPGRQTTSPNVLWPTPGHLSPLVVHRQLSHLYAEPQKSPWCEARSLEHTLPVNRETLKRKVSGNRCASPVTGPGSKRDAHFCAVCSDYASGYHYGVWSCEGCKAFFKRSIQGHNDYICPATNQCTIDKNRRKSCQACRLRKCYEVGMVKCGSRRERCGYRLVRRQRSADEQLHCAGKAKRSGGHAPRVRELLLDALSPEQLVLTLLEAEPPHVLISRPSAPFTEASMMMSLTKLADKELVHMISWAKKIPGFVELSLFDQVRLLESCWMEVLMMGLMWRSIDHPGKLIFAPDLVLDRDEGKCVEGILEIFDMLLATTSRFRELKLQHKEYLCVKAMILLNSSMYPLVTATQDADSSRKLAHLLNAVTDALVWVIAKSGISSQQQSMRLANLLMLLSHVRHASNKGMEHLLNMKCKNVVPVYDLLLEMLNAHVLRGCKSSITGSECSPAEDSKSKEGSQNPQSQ
Thyrotropin receptor (Homo sapiens), sequence (P16473 whole entry, looked up): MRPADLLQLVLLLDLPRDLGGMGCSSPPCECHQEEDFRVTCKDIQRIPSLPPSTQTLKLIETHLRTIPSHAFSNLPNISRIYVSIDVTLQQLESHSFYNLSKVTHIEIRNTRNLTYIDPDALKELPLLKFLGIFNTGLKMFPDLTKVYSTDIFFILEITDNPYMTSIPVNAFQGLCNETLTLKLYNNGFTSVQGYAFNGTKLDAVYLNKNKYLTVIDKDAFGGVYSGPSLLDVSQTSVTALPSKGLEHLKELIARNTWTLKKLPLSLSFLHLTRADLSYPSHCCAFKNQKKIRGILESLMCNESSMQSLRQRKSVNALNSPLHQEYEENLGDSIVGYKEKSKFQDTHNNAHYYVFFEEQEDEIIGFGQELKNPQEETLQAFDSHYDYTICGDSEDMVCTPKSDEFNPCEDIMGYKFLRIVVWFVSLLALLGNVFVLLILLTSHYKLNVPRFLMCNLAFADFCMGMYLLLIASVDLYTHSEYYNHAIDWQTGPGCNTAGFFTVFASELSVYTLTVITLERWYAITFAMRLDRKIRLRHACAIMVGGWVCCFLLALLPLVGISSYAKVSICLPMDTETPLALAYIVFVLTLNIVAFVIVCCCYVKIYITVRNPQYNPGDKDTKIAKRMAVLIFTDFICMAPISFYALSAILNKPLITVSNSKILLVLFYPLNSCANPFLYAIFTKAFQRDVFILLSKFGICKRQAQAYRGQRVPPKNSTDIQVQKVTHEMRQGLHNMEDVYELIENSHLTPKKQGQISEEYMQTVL
Androgen receptor (Homo sapiens), sequence (P10275 whole entry, looked up): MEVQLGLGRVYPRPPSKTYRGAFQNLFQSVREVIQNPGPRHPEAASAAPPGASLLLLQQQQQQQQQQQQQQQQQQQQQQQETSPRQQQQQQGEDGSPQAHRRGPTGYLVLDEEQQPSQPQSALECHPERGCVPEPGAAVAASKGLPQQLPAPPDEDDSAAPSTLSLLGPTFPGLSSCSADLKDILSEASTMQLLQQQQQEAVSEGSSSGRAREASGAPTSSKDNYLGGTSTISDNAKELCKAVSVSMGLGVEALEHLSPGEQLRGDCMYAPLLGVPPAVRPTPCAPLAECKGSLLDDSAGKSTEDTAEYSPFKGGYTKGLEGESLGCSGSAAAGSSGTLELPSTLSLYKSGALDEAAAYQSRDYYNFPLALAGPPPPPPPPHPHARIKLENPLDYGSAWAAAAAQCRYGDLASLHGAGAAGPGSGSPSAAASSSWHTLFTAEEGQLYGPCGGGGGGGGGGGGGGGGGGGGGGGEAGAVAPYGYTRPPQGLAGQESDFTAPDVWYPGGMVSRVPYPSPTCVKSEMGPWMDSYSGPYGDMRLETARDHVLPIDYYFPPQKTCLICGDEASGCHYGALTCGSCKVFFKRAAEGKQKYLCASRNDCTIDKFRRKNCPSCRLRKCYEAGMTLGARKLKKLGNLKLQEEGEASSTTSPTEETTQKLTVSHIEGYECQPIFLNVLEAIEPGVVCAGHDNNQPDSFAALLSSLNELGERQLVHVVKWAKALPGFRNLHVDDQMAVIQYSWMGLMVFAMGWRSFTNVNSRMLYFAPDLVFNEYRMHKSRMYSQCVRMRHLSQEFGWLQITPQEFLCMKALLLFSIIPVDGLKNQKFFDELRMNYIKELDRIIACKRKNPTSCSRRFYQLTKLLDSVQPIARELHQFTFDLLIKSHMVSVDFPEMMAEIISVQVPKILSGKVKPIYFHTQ

Turning to `N#CC1(c2ccc(F)cc2)CCC(=O)CC1`, the Potency result in assay [1], in assay [2], in assay [3], in assay [4], in assay [5] and in assay [6] was “inactive” each time. The Potency result in assay [7], in [8], in assay [9], in assay [10], in assay [11] and in [12] was “inactive” in each case. Moreover, the Potency result in assay [13], in assay [15] and in [16] was “inactive” each time. The molecule was classed as inactive in [14].

Regarding `CSc1ccc2c(c1)C(N1CCN(C)CC1)Cc1ccccc1S2` (centres undefined), the Potency entry in [1], in assay [17], in assay [2], in assay [5], in [13] and in [16] was “inactive” each time. Besides, the Potency in assay [3] was 23.7 µM (active); in assay [6], 15 µM (active); in assay [10], 16.8 µM (active); in [12], 16.8 µM (active).

For the molecule `CCC(N)(CO)CO`, the Potency entry in assay [1], in [17], in [2], in assay [3], in [4] and in assay [5] was “inactive” throughout. Further, the Potency result in assay [7], in assay [9], in assay [10], in [12], in assay [16] and in [18] was “inactive” in each case.

For `CCCCC(CC)COC(=O)c1ccccc1C(=O)O` (centres undefined), the Potency entry in assay [19], in assay [17], in assay [2], in assay [3], in [9] and in assay [16] was “inactive” each time. In addition, the result in [14] was inactive.

Take `O=C(Oc1cccc2cccnc12)c1ccccc1`: the Potency entry in [19], in assay [2], in assay [5], in assay [6], in assay [7] and in assay [15] was “inactive” each time. Besides, the Potency result in assay [16] is “inactive”. The Potency was 1.5 µM (active) in assay [3] and 10.6 µM (active) in [10]. Also, the molecule was called inactive in [14].

Take `COc1cc(/C=C/C(=O)O[C@H]2CC[C@]34C[C@]35CC[C@]3(C)[C@@H]([C@H](C)CCC=C(C)C)CC[C@@]3(C)[C@@H]5CC[C@H]4C2(C)C)ccc1O`: the Potency result in assay [19], in assay [17], in [2], in assay [3], in [4] and in [5] was “inactive” in each case. Besides, the Potency entry in assay [6], in assay [9], in [10], in [12], in assay [16] and in assay [18] was “inactive” in each case.

In the case of `S=c1[nH]c2ccccc2s1`, the Potency entry in [19], in assay [2], in assay [7], in [9], in assay [16] and in [18] was “inactive” in each case. For the same molecule, the Potency is 48.6 µM (active) in assay [4] and 21.7 µM (active) in [6].

With `C[C@H]1[C@H]2CC[C@H]3[C@@H]4CC=C5C[C@@H](N(C)C)CC[C@]5(C)[C@H]4CC[C@]23CN1C`, the Potency result in assay [19], in assay [17], in assay [2], in [4], in assay [5] and in assay [6] was “inactive” in each case. Besides, the Potency entry in assay [7], in assay [10], in assay [11], in assay [12], in assay [15] and in assay [16] was “inactive” throughout. Further, the Potency entry in assay [18] is “inactive”. Also, in assay [14], the result was inactive.
